This note sets out measurements from PubChem BioAssay (NCI).

SMILES strings stand for the structures. About 79,000 compounds went through this panel and 15% of them were active in at least one assay; those are over-represented in the sample as a whole. Unmarked numbers belong to inactive results. Calls of active or inactive are those of the source. No stated cut-off is given here; in the data, active means growth inhibition above about 70%; inactive means the rest.

The nature of experiment [1]: NCI Yeast Anticancer Drug Screen. Data for the rad50 strain (AID 155).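 Further: 0% = growth of vehicle-only cultures of the same strain.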 As to conditions: S. cerevisiae rad50 strain growth inhibition; at 50.0 µM; stronger effect = higher value. The gist of the method:
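Vehicle-treated cultures provide the reference for the growth inhibition reported for compound-exposed, repair-deficient yeast.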

The nature of experiment [2]: NCI Yeast Anticancer Drug Screen. Data for the mec2-1 strain (AID 157). As to conditions: S. cerevisiae mec2-1 strain, at 50.0 µM, stronger effect = higher value. The gist of the method:
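Readout is yeast growth inhibition, normalised to vehicle-treated controls, in the mec2-1 strain exposed to compound.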

Experiment [3] can be described thus: NCI Yeast Anticancer Drug Screen. Data for the sgs1 mgt1 strain (AID 161).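 Further: 0% = growth of cultures given vehicle only.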 The note with it: S. cerevisiae sgs1 mgt1 strain, at 50.0 µM, stronger effect = higher value. Summed up:
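Percent growth inhibition was derived by comparing compound-exposed mutant yeast with vehicle-exposed cultures. The strain carries alterations in DNA damage repair.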

A short description of experiment [4]: NCI Yeast Anticancer Drug Screen. Data for the cln2 rad14 strain (AID 165).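 Further: 0% = growth equal to vehicle treated cultures.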 As to conditions: S. cerevisiae cln2 rad14 strain, at 50.0 µM, stronger effect = higher value. The gist of the method:
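Relative to vehicle controls, growth inhibition of compound-treated cln2 rad14 yeast was recorded.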

Experiment [5] in a line: NCI Yeast Anticancer Drug Screen. Data for the bub3 strain (AID 167). The note with it: S. cerevisiae bub3 mutant strain, at 50.0 µM, stronger effect = higher value. Summed up:
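Mutant yeast screening strain plus compound; vehicle-treated cultures serve as the 0% inhibition reference.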

A short description of experiment [6]: NCI Yeast Anticancer Drug Screen. Data for the mlh1 rad18 strain (AID 175). The note with it: S. cerevisiae mlh1 rad18 strain growth inhibition; at 50.0 µM; stronger effect = higher value. The gist of the method:
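Test agents were incubated with a yeast strain of defined genotype (DNA damage repair defect). Inhibition of growth was derived by comparison with vehicle-exposed cultures.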

For `C/C(=N\N=C(/C)c1ccc(N)cc1)c1ccc(N)cc1`, the growth inhibition in experiment [1] is 15.9%; in experiment [2] it was 5%; in experiment [3] it was 1.9%; in experiment [4], -3.3%; in experiment [5], 13.9%; in experiment [6], 9%.
`c1ccc(C2=C(c3ccccc3)c3ccccc3C2)cc1`: the growth inhibition was 0.3% in experiment [1]; -7.3% in experiment [2]; 8.55% in experiment [3]; 0.35% in experiment [4]; -8.85% in experiment [5]; -9.35% in experiment [6].
In the case of `C[CH2][GeH][CH2]C.C[CH2][Ge]([CH2]C)[CH2]C`, the growth inhibition is 95.2% (active) in experiment [1]; 97% (active) in experiment [2]; 60.8% in experiment [3]; 96.5% (active) in experiment [4]; 96% (active) in experiment [5]; 94.8% (active) in experiment [6].
On to `O=C(CC(=O)N(C(=O)/C=C\c1ccccc1)c1ccc(Cl)cc1)N1N=C(c2ccccc2)C(N=Nc2cccc([N+](=O)[O-])c2)C1=O` (stereo unspecified), for which the growth inhibition in experiment [1] is 7.5%; in experiment [2] it was 3.45%; in experiment [3] it was 9.5%; in experiment [4] it was 1.75%; in experiment [5] it was 14.7%; in experiment [6], 5.5%.
Consider `CCOC(CN(C)C(=S)Nc1cccc2ccccc12)OCC`, for which the growth inhibition is -27.1% in experiment [1]; -30.1% in experiment [2]; -2.2% in experiment [3]; -6.45% in experiment [4]; -6.9% in experiment [5]; -13.2% in experiment [6].
As to `c1nc2c([nH]1)CNCC2`, the growth inhibition in experiment [1] was -3.05%; in experiment [2] it was -11.2%; in experiment [3], -9.05%; in experiment [4] it was -65.7%; in experiment [5] it was -12.2%; in experiment [6] it was 5%.
For `COc1ccc(Cl)cc1NC(=O)Nc1cccc(C(C)=O)c1`, the growth inhibition in experiment [1] is -4.55%; in experiment [2], 16.6%; in experiment [3] it was 11.3%; in experiment [4], -13.3%; in experiment [5], 17.9%; in experiment [6], 31.4%.
For the compound `Fc1ccc(C=C2c3ccccc3-c3ccccc32)cc1`, the growth inhibition in experiment [1] was 11.7%; in experiment [2], 4.5%; in experiment [3], 18.4%; in experiment [4] it was 39.2%; in experiment [5], 11.7%; in experiment [6] it was -3.6%.
`CC(=O)O[C@]1(C(C)=O)CC[C@H]2[C@@H]3C[C@H](C)C4=CC(=O)C=C[C@]4(C)[C@@]3(F)[C@@H](O)C[C@@]21C`: the growth inhibition is 3.25% in experiment [1]; -35.4% in experiment [2]; -10.9% in experiment [3]; -15.4% in experiment [4]; -16.9% in experiment [5]; 20.8% in experiment [6].
For `CSc1nc2c(c(=O)[nH]1)N=C(c1ccccc1)CC(c1ccccc1)N2` (stereo unspecified), the growth inhibition in experiment [1] is 7.45%; in experiment [2] it was 14.7%; in experiment [3], 17.8%; in experiment [4], -0.55%; in experiment [5] it was 22.6%; in experiment [6], -5.85%.
As for `CN(C)Cc1cc(C(=O)/C=C/c2c(F)cccc2Cl)cc(CN(C)C)c1O`, the growth inhibition is 1.7% in experiment [1]; 21.4% in experiment [2]; 2.35% in experiment [3]; 1.05% in experiment [4]; -13.8% in experiment [5]; 7.35% in experiment [6].
On to `CC1(C)OC(C(F)(F)F)(C(F)(F)F)c2cc(C(C)(C)C)ccc2S1`, for which the growth inhibition in experiment [1] is -26.9%; in experiment [2], -29.8%; in experiment [3] it was -12.7%; in experiment [4] it was -35.4%; in experiment [5], -1%; in experiment [6], -9.95%.
Consider `CCc1c(O)c2c([nH]c1=O)SC(C)(C)CC2=NCC(C)C`, for which the growth inhibition in experiment [1] is -23.8%; in experiment [2], -33.5%; in experiment [3] it was -16.9%; in experiment [4], -2.45%; in experiment [5] it was -43.6%; in experiment [6], 9.15%.
On to `CC(=O)Nc1ccccc1C=O`, for which the growth inhibition in experiment [1] is -4.15%; in experiment [2], -7.95%; in experiment [3] it was 3.75%; in experiment [4], -15.3%; in experiment [5], -14.9%; in experiment [6], -5.55%.
Turning to `O=c1oc2c(ccc3ccccc32)c(O)c1-c1cccc2ccccc12`, the growth inhibition was 99.2% (active) in experiment [1]; 99.5% (active) in experiment [2]; 99.5% (active) in experiment [3]; 99% (active) in experiment [4]; 97.7% (active) in experiment [5]; 99.3% (active) in experiment [6].
In the case of `Cc1ccc(S(=O)(=O)/N=[N+](\[O-])c2ccc(N(C)C)cc2)cc1`, the growth inhibition in experiment [1] was -32.4%; in experiment [2], -3.35%; in experiment [3] it was -7.55%; in experiment [4], -35.7%; in experiment [5] it was -7.8%; in experiment [6] it was -3.35%.
Consider `O=NSC(c1ccccc1)(c1ccccc1)c1ccccc1`, for which the growth inhibition in experiment [1] was 1.65%; in experiment [2], -24.2%; in experiment [3] it was 1.6%; in experiment [4], -28.1%; in experiment [5] it was -9.25%; in experiment [6] it was 0%.
Consider `COc1ccc(/C=N/N2CCN(/N=C/c3ccc(OC)c(OC)c3)CC2)cc1OC`, for which the growth inhibition in experiment [1] is 22.9%; in experiment [2], 0.65%; in experiment [3] it was 3.25%; in experiment [4], 19.1%; in experiment [5] it was -1.75%; in experiment [6] it was 1.15%.
Turning to `CCN1C(=O)c2cc(=O)[nH]c(O)c2C1C` (stereo unspecified), the growth inhibition in experiment [1] is 7.8%; in experiment [2], -2.7%; in experiment [3] it was -1.7%; in experiment [4], -20.4%; in experiment [5], -2.65%; in experiment [6], 10.9%.
Turning to `NNC(=O)C(=O)N/N=C1\CCC(=O)CC1C(=O)CCC(=O)Nc1ccc(Cl)cc1` (stereo unspecified), the growth inhibition in experiment [1] was 10.3%; in experiment [2], 1.05%; in experiment [3] it was -16.6%; in experiment [4], -9.35%; in experiment [5] it was -0.8%; in experiment [6], -17.5%.
Regarding `O/N=C1\C(=C\c2ccc3c(c2)OCCO3)CCCC1C(NO)c1ccc2c(c1)OCCO2` (stereo unspecified), the growth inhibition in experiment [1] was 13.1%; in experiment [2], 16.7%; in experiment [3] it was 29.9%; in experiment [4], 2.8%; in experiment [5], 16.9%; in experiment [6] it was 6.15%.
